Screening data (PubChem)
CCHFV vOTU inh – CCHFV vOTU protease inhibition; Pep-AMC fluorescence; inhibition, % at 11.5 µM; 0.55% of 370,000 active; AID 651958; note: 0% = vehicle wells with enzyme and 100% = no enzyme wells
DUSP3 inh – inhibitors of human VHR1 phosphatase (DUSP3); recombinant VHR phosphatase, pNPP absorbance; P51452; inhibition, % at 13.3 µM; 0.52% of 290,000 active; in the data active = inhibition above about 50%
Target sequence (P51452 whole entry, looked up): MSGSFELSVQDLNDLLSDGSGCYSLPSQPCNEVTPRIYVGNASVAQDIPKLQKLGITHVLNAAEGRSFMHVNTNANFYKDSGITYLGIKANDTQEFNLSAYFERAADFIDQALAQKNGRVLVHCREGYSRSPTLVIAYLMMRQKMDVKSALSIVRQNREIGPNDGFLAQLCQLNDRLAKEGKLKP
FBA Mtb inh – inhibits M. tuberculosis FBA enzyme | P9WQA3 | purified M. tuberculosis FBA, fluorescence read-out | inhibition, % at 1 µM | 2.3% of 360,000 active; in the data active = inhibition above about 27%;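 note: 0% = vehicle and 100% = reference inhibitor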
SARS 3CLpro inh – SARS-CoV 3CLpro protease inhibition; recombinant SARS-CoV 3CLpro, quenched FRET peptide cleavage; inhibition, % at 6 µM; 0.14% of 290,000 active; in the data active = inhibition above about 12%
GDH-TPI counter – inhibits GDH-TPI coupling enzymes, artifact for Mtb FBA screen. GDH-TPI coupled enzyme counterscreen, NADH absorbance. inhibition, % at 4.8 µM. 1.2% of 360,000 active. AID 588335;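 note: 0% = DMSO wells and 100% = wells lacking the enzyme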
RecA intein inh – Mtb RecA intein splicing inhibition | P9WHJ3 | cell-free RecA intein splicing, fluorescence | inhibition, % (concentration not given with the values) | 0.75% of 290,000 active; in the data active = inhibition above about 30%;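 note: 0% = vehicle wells and 100% = reference inhibitor control wells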
Numbers without * were called inactive; i = inactive; / = no result given; + = active, no number. Compounds with a hit are over-represented: about 4.7% of the library has one in this group of screens. Cut-off read from the data, not from the text of the source, unless noted: active = inhibition above about 30%; inactive = the rest.

SMILES	CCHFV vOTU inh	DUSP3 inh	FBA Mtb inh	SARS 3CLpro inh	GDH-TPI counter	RecA intein inh
CC(=NC1CC1)C1=C(O)c2ccccc2C1=O	2.8	10.8	-0.3	-3.7	37.6*	7.7
Cc1ccc(C)c(NC(=O)CN(C)C(=O)c2cc(C3CC3)nn2-c2ccccc2)c1	12.5	/	-1.7	/	13.7	/
CCOc1ccc(-c2cc(C)[n+](CCN3CCOCC3)c(-c3ccc(OCC)cc3)c2)cc1	-27.8	-4.9	19.0	0.9	41.0*	-0.2
O=C1OC(c2ccccc2)=N/C1=C\C=C\c1ccco1	14.1	22.2	-0.2	-0.6	24.4	0.0
COC(=O)c1cc(NC(=O)NC2CCCCN(Cc3ccc(Cl)cc3)C2=O)cc(C(=O)OC)c1 (stereo unspecified)	9.2	/	/	/	/	/
CC1Nc2ncnc(N3CCc4ccccc4C3)c2N(Cc2ccc(Cl)cc2)C1=O (stereo unspecified)	/	/	-2.2	/	0.5	31.6*
Cc1cccn2c(=O)c3cc(C(=O)NCc4cccnc4)c(=N)n(CC4CCCO4)c3nc12 (stereo unspecified)	-208.5	18.5	+	-2.2	5.8	i
COc1cc(OC)cc(-c2c(C#Cc3ccsc3)c3cc(-c4ccc5[nH]ccc5c4)ccc3n2C)c1	17.7	/	12.0	/	43.7*	/
CCC(C)n1c(=N)c(C#N)cc2c(=O)n3cccc(C)c3nc21 (stereo unspecified)	-5.8	-8.6	19.8	1.1	1.2	i
COc1cccc(NC(=O)c2oc3ccccc3c2NC(=O)c2ccc3c(c2)OCO3)c1	-16.7	11.3	1.6	2.9	35.7*	1.8
NC(=S)N/N=C/c1ccc(-c2ccc([N+](=O)[O-])cc2)o1	16.8	9.0	-4.3	2.8	13.3	-4.8
COC(=O)Cn1c2ccccc2c(=O)n1C(C)C	-31.3	/	/	/	/	/
Cc1cc(NCC2CCCO2)n2c(nc3ccccc32)c1C#N (stereo unspecified)	-73.8	-6.0	+	-2.7	7.5	-131.9
COc1cc(/C=N/NC(=S)NCc2ccccc2)ccc1OCC#N	2.6	-4.8	2.9	0.2	22.3	7.8
Cc1ccc(C)c(NC(=S)N2CCCC2)c1	-6.9	35.7	1.6	0.9	13.7	1.0
CCCCN(CCO)c1ncnc2sc(-c3ccccc3)cc12	18.7	-2.2	14.3	-5.1	31.0*	0.4
COc1ccccc1CCn1cnc(-c2cccc(Br)c2)c1CC(C)C	13.2	/	/	/	/	/
Cc1csc2ncc(C(=O)N3c4ccccc4CC3C)c(=O)n12 (stereo unspecified)	20.4	-6.1	4.6	-4.2	41.6*	-6.5
CC(C)n1ncc2c(C(=O)Nc3cccc(C#N)c3)cc(C3CC3)nc21	13.6	/	-2.7	/	5.7	/
CC1Nc2ncnc(N3CCc4ccccc4C3)c2N(Cc2ccc(Br)cc2)C1=O (stereo unspecified)	5.4	/	0.0	/	4.3	35.0*
COCCCNC(=S)N1CCCN(c2nc3cc(C)c(C)cc3cc2C#N)CC1	-21.3	16.5	8.0	-4.8	4.8	-82.7
CCOC(=O)CSc1nnc2n(Cc3ccccc3)c(=O)c3c4c(sc3n12)CCC4	2.3	51.7*	0.6	5.3	6.6	/
Cc1cc(O)c(C(C)C)cc1N=Cc1ccc([N+](=O)[O-])cc1	-7.2	/	-1.9	/	9.7	/
Cc1cc(C)cc(Nc2ccc(C(=O)O)cc2N)c1	-148.3	-13.9	117.9*	5.0	-3.1	6.4
CC(C)C(=O)Nc1ccc2nn(-c3ccccc3)nc2c1	-77.6	15.1	+	-3.3	23.5	3.2
SMILES	CCHFV vOTU inh	DUSP3 inh	FBA Mtb inh	SARS 3CLpro inh	GDH-TPI counter	RecA intein inh
O=C(N/N=C/c1ccc(Br)s1)c1ccccn1	-0.9	-3.9	-7.0	-1.0	43.3*	-0.8
Cc1[nH]c2ccc(C(=O)NCCCN3CCCCC3)cc2c1C	-1.3	56.7*	4.4	-0.7	8.6	-1.1
CCOC(=O)[C@@H]1[C@H]2COc3ccccc3[C@@H]2N2C(=O)N(c3cccc(C)c3)C(=O)[C@]12C	4.5	20.5	-0.8	1.1	-1.7	2.2
COCc1ccc(C(=O)N2CCC(CCC(=O)Nc3cccc(C)c3)CC2)s1	1.9	5.4	-1.1	4.0	7.3	2.0
COCCCn1cc(CN2CC(N3CCN(Cc4cccc(C)c4)CC3)CS2(=O)=O)nn1 (stereo unspecified)	4.5	/	/	/	/	/
CC(=O)Oc1ccc2oc(=O)c3c(c2c1)CCCN3C(=O)CN1CCOCC1	4.9	16.5	-4.0	-5.8	5.4	6.3
COc1cccc(S(=O)(=O)N2CCN(Cc3ccc4c(c3)OCO4)CC2)c1	11.3	24.0	-0.2	2.9	-1.7	4.6
O=C(c1oc(=O)c2ccccc2c1-c1ccccc1)N1CCOCC1	-2.4	50.8*	-3.3	2.7	4.2	0.8
COc1ccc(-c2c(C#N)c(N)nc3c2CCCC3)cc1OC	9.1	/	3.8	-0.3	18.8	-2.4
O=C(N/N=C/c1ccc(O)cc1)c1ccc(COc2cc(Cl)ccc2Cl)o1	-1.0	9.1	1.0	4.6	34.8*	6.9
